According to the supplement of paper PMC5499739:
In all, about 16,000 sequences were measured (“Z-score”: median about -0.37, highest 2% from about 3.1 on). What follows is part of a selection rich in the highest values, with near analogues and random picks from the rest.

test system: RBM10 RRM1-ZnF-RRM2 (GST-tagged construct); experiment: RNAcompete 7-mer binding Z-score; higher = stronger binding preference
Procedure: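 RNAcompete: 20 pmol GST-tagged RBM10 RNA-binding constructs were incubated with a designed RNA pool of about 241,000 sequences up to 41 nt (1.5 nmol) on glutathione beads for 30 min at 4 °C and washed. Bound RNAs were identified by microarray hybridisation. Each RNA 7-mer is scored by a one-sided Z-score of its enrichment, computed over probes that contain the 7-mer within longer pool sequences.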

Sequence	RNAcompete 7-mer binding Z-score
UGGGCGG	3.38
GGAGGCU	1.29
UGUGGAA	1.47
GAGGGAC	2.02
UAGGAGG	2.94
CAUUCUC	-0.857
CACAAGA	-0.391
AUGAAGG	2.82
CCGGAGG	0.876
AGUGGAA	3.21
GUAGUGA	1.1
UCGGAGU	0.257
AGCAGGU	1.74
CUCCUAU	-0.956
GCUGGGG	2.46
GAGGGGC	2.44
GCAAGGA	2.65
CUUUACG	-0.81
AGUGUGG	2.64
AUAGGGU	4.33
UACUCUC	-0.734
GAAUGGC	1.68
CCGCUAG	-0.588

Sequence	RNAcompete 7-mer binding Z-score
CGGGUAU	1.39
AGAGGCA	0.421
GGGAACG	3.86
GCCAUGU	-0.632
UAUGGAG	1.68
UAGUCCA	-0.683
UACUUUA	-0.948
AACCUAA	-0.734
AGGAGGC	1.72
AAGCGGU	1.03
CUGACGG	0.243
UAUGGGA	2.76
GCCAUCG	-0.646
AGGGAAG	4.36
CAGGUAG	2.68
AUCUUGG	-0.311
GUGGGAA	3.49
UGAAAGG	2.76
GUUCACG	-0.355
ACACCCU	-0.941
UCGGGUG	1.96
GGCGGGA	3.23
UUGCGGU	-0.0161

Sequence	RNAcompete 7-mer binding Z-score
AUACACA	-0.187
UAACAGG	1.14
ACGGAGG	2.57
CGGGAUA	1.44
UCUUCGG	-0.657
GGUGUGU	1.42
GAAGGUG	4.37
GGAGGAU	2.27
GGUGUCG	1.21
CGGAUAU	0.348
GUGGAGU	2.86
GGGGUAG	4.58
AAAGGUU	3.09
GGAGGUA	3.82
GGGGUUU	2.36
CUAAGGA	0.286
ACCAUUG	-0.584
GGGAGGU	3.39
UAAGUCA	-0.0816
GAUGGUA	2.46
GAUGGAG	3.16
CGAAGUU	-0.235
AAUGGUC	0.822

Sequence	RNAcompete 7-mer binding Z-score
GAGAUGU	0.392
UAGGUAG	2.27
ACGAGGG	3.71
CGGGUUG	2.32
AGCUCAG	-0.486
UUGUGUG	0.0604
GGGGGGG	2.58
CGAUCUG	-0.795
GAGGGUG	3.5
UGGAUAG	2.3
GUUGCCU	-0.613
CGUGAGG	1.73
GGGGGCA	2.33
UGGAGGU	3.02
AUGCUAU	-0.65
GAGAUGG	4
GAACAGG	3.18
GAAGGAG	4.52
AAAGGAG	3.75
AGAGGGA	2.16
GAAUAGG	3.18
UUAGUAA	-0.355
AGGAUAA	1.21
